Assay outcomes (PubChem BioAssay)
KKLEB cytotox = CF airway cell cytotoxicity counter-screen; KKLEB CF airway cells viability, ATPlite luminescence, overnight; active compounds read low; cells stimulated with P. aeruginosa culture filtrate; activity change (cytotoxicity), % at 5 µM; actives 0.36% (n = 360,000); AID 602141;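 active means corrected activity change at or below -50% at 5 µM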
Peg3 promoter = reduces Peg3 promoter-driven luciferase expression in HeLa; actives 1.7% (n = 360,000); AID 588405; inhibition, % at 20 µM; HeLa PEG-Prom luciferase reporter, luminescence, overnight;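 active means inhibition of at least 50% at 20 µM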
HSP90 inh = HSP90 refolding inhibition in rabbit reticulocyte lysate. luciferase refolding luminescence, 3 h. inhibition, % at 5.6 µM. actives 0.91% (n = 290,000). AID 1789;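 active means inhibition above the screen-wide mean plus 3 SD, computed separately per campaign, cut at about 16% in these data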;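 further: 0% = DMSO wells and 100% = 60 µM geldanamycin wells; inhibitors lower the luminescence because luciferase stays unfolded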
LGR2 inh = inhibitors of bursicon-induced Drosophila LGR2 receptor cAMP signaling; HEK293 LGR2, CRE-luciferase, bursicon-stimulated, 4 h; inhibition, % at 9.99 µM; actives 0.35% (n = 380,000);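 active means drop in luminescence signal, shown as inhibition above about 50% in the replicate tests, limit read from the data, passing the limit was not always enough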;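 further: agonist challenge used bursicon conditioned medium at about half maximal strength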
CF NFkB block = cystic fibrosis NF-kB activation inhibition | KKLEB NF-kB-GFP reporter, PAF-induced, GFP fluorescence overnight | inhibition, % at 5 µM | AID 588850 | actives 0.86% (n = 360,000);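 active means at least 50% inhibition at 5 µM, scaled per plate between neutral and stimulator controls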;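 further: PAF is a Pseudomonas aeruginosa culture filtrate used as stimulus; plate controls were PAF-stimulated DMSO wells for no effect and unstimulated DMSO wells for full effect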
Mdm2 MdmX PPI = disrupts the human Mdm2-MdmX interaction; O15151+Q00987; SaOS-2 split-luciferase Mdm2/MdmX complementation, luminescence; inhibition, % at 8 µM; actives 3% (n = 330,000); AID 485346;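 active means inhibition of at least 50% at 8 µM in the primary screen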
Target sequence (O15151 whole entry, looked up): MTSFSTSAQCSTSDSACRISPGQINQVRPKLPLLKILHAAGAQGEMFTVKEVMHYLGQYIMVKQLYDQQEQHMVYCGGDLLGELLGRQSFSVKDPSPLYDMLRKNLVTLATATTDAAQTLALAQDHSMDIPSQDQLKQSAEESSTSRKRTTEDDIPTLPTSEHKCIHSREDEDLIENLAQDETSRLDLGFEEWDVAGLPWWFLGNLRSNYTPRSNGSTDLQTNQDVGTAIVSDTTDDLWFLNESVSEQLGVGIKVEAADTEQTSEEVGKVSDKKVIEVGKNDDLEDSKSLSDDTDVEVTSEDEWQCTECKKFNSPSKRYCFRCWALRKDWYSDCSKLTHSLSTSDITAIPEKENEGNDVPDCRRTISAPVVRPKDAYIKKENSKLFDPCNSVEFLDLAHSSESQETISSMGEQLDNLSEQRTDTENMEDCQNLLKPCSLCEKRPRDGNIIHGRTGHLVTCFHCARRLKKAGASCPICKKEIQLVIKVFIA
Target sequence (Q00987 whole entry, looked up): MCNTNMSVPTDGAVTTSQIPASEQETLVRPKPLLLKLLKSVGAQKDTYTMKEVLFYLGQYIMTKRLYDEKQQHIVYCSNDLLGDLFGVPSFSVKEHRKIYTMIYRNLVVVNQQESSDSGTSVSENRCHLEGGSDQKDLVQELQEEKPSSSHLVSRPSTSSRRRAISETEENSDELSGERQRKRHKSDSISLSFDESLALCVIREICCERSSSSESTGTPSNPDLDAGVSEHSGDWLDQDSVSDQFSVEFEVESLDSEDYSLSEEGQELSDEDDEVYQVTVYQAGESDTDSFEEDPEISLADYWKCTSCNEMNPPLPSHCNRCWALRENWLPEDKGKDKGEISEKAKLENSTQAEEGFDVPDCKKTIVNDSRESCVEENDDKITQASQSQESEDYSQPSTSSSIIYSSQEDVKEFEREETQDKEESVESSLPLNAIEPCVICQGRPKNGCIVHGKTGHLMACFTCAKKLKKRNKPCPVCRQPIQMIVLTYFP
Mdm2 MdmX conf = human Mdm2/MdmX binding inhibition, confirmed | shares compounds with Mdm2 MdmX PPI | luminescent assay | inhibition, % at 8 µM | actives 55% (n = 10,000) | AID 489028; in the data active means inhibition above about 40%
Full FLuc ctr = counter-screen for Mdm2/MdmX inhibitors: full-length luciferase; shares compounds with Mdm2 MdmX PPI; SaOS-2 full-length luciferase counterscreen, luminescence; inhibition, % at 8 µM; actives 77% (n = 6,200); AID 504607;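 active means mean inhibition at 8 µM reaching about 37%, which flags the compound as non-specific, limit read from the data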;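 further: p53-null SaOS-2 cells with luciferase driven by a doxycycline-inducible promoter; compound on cells about two nights before reading with doxycycline added after day one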
* hit, by the source's call; . = no result shown. Most compounds without a hit are left out; they make up all but 3.6% or so of the library.

SMILES | KKLEB cytotox | Peg3 promoter | HSP90 inh | LGR2 inh | CF NFkB block | Mdm2 MdmX PPI | Mdm2 MdmX conf | Full FLuc ctr
CCCCCc1cc(=O)oc2c(C(CCN3CCCCC3)c3ccc(OC)cc3)c(OC)cc(OC)c12 (stereo not drawn) | -56* | 102* | . | . | 53* | 96* | 31 | 44*
Cc1cc(C)n(-c2nc(NCCN(C)C)c3c4c(sc3n2)COC(C)(C)C4)n1 | -4 | 14 | -2 | -2 | 5 | 65* | 37 | 63*
Cc1cccc(C)c1NC(=O)CN1CCN(CCCC(c2ccc(F)cc2)c2ccc(F)cc2)CC1 | -9 | 41 | . | . | -2 | 60* | 44* | 74*
CC(C)c1ccc(/C=N/NC(=O)CN(c2cccc(Cl)c2Cl)S(C)(=O)=O)cc1 | 10 | 30 | -3 | . | 8 | 61* | 6 | .
CCOC(=O)c1ccc(NC(=O)Nc2cc(C)cc(C)n2)cc1 | . | . | 1 | . | . | 50* | 0 | .
CC(C)N(CC(=O)Nc1ccc(Cl)cc1C(F)(F)F)C(=O)CCl | -20 | 65* | -1 | 3 | 2 | 63* | 11 | .
O=C(Nc1cc(Cl)cc(Cl)c1)Nc1cnccn1 | 3 | 22 | 3 | 1 | 30 | 75* | 30 | .
CN=c1scc(C)n1/N=C/c1ccc(O)c(O)c1O | 9 | -31 | -2 | . | -20 | -15 | . | .
COc1ccc(CNC(=O)[C@H](Cc2c[nH]c3ccccc23)NC(=O)[C@@H]2Cc3ccccc3CN2)cc1 | 14 | 5 | -1 | 3 | -23 | 9 | . | .
COc1ccc(/C=C/C(=O)c2ccccc2)c(OC)c1 | 11 | -254 | -1 | -76 | 1 | -34 | . | .
Cc1ccc(S(=O)(=O)Nc2ccc3c(c2)CC(=O)N([C@@H](C)CO)C[C@@H](C)[C@H](CN(C)Cc2ccccc2)O3)cc1 | . | . | . | 10 | . | . | . | .
COc1ccc(-n2nc(C(=O)NCC(=O)Nc3ccccn3)c3ccccc3c2=O)cc1Cl | -25 | 23 | 1 | . | 26 | 88* | 17 | .
N#Cc1ccc(NC(=O)Nc2cccc(C#N)c2)cc1 | -6 | 28 | 0 | 11 | 3 | . | . | .
Cc1c(NC(=O)c2ccc3c4c(cccc24)CC3)c(=O)n(-c2ccccc2)n1C | 4 | 9 | 5 | . | -5 | -2 | . | .
N#CC1=C(N)SC(N)=C(C#N)C1c1ccnc2ccccc12 | 3 | 0 | 3 | . | -7 | 2 | . | .
C[C@@H]1CN([C@H](C)CO)S(=O)(=O)c2ccc(Br)cc2O[C@H]1CN(C)C(=O)CN(C)C | . | . | . | 5 | . | . | . | .
C[C@@H]1CN([C@H](C)CO)C(=O)c2cc(C#CC3CCCCC3)cnc2O[C@H]1CN(C)C | . | . | . | -10 | . | . | . | .
Cc1nnc(N2CCCC(C(=O)Nc3cc(F)ccc3F)C2)c2nn(-c3ccccc3)c(C)c12 (stereo not drawn) | -1 | 18 | 5 | . | 14 | 96* | 50* | 73*
O=C(N/N=C/c1ccc([N+](=O)[O-])s1)c1cccc(Br)c1 | -1 | 40 | 8 | . | -5 | 77* | 68* | 38*
Cc1c(C(=O)Nc2ccc(S(=O)(=O)N(C)C3CCN(C)CC3)cc2)oc2ccccc12 | 1 | 89* | . | -4 | 5 | 92* | 35 | .
O=C(Nc1cccc(C(F)(F)F)c1)Nc1ccc(N2CCCC2)c(S(=O)(=O)Nc2ccccc2Cl)c1 | -58* | 64* | 0 | 12 | 59* | 99* | 97* | 57*
CN(C)CCN=Cc1c(O)n(Cc2ccccc2)c(=O)c2ccccc12 | -8 | 7 | 0 | 8 | 8 | 9 | . | .
Clc1ccc(CSc2nnc(-c3ccc4c(c3)OCO4)o2)cc1 | 8 | -65 | 2 | 12 | -11 | 3 | . | .
COc1ccc(Nc2oc(COc3cccc(C)c3)nc2C#N)cc1 | -3 | -101 | 1 | . | 1 | 63* | 48* | 90*
CCOC(=O)C1CCN(C(=O)c2cc(-c3ccncc3)nc3ccccc23)CC1 | 4 | 13 | . | -11 | -7 | 10 | . | .
SMILES | KKLEB cytotox | Peg3 promoter | HSP90 inh | LGR2 inh | CF NFkB block | Mdm2 MdmX PPI | Mdm2 MdmX conf | Full FLuc ctr
C[C@@H]1CN([C@H](C)CO)C(=O)c2cccc(NS(=O)(=O)c3ccc(Cl)cc3)c2O[C@H]1CN(C)S(=O)(=O)c1cccs1 | . | . | . | 18 | . | . | . | .
COc1ccc(S(=O)(=O)N(C)C[C@H]2Oc3ccc(NC(=O)Nc4ccc(C(F)(F)F)cc4)cc3C(=O)N([C@H](C)CO)C[C@@H]2C)cc1 | -15 | 41 | . | -6 | 23 | 74* | 8 | .
COc1ccc(OC)c(NC(=O)CN(Cc2ccc(F)cc2)C2CCCCC2)c1 | 5 | 41 | 0 | 16 | 3 | 52* | 23 | .
COc1cccc(N(C(=O)c2ccco2)c2nc(-c3sc(NC(=O)c4ccco4)nc3C)cs2)c1 | -36 | 49 | 14 | 14 | 27 | 74* | 49* | 62*
CCC(=O)N1[C@H](CO)[C@@H]2c3ccccc3N(C(=O)Nc3cccc(Cl)c3)C[C@@H]21 | . | . | . | -15 | . | . | . | .
CSCCC(Nc1ncnc2ccc(Br)cc12)C(=O)O (stereo not drawn) | 1 | 1 | 2 | -7 | 4 | 11 | . | .
Cn1c(=O)n(C)c2cc([N+](=O)[O-])c(N3CCN(S(=O)(=O)c4ccc(C(C)(C)C)cc4)CC3)cc21 | 12 | -6 | -2 | . | -6 | 60* | 38 | 70*
O=C(NC(=S)Nc1ccc(N2CCN(C(=O)c3ccccc3)CC2)cc1)c1cccs1 | 5 | 13 | 4 | . | 12 | 51* | 29 | .
COc1ccc(C(=O)CSc2nc3ccccc3n2CC(=O)c2ccccc2)cc1 | -18 | 18 | 2 | 11 | -4 | -27 | . | .
O=C(C[C@@H]1CC[C@@H]2[C@H](COC[C@H](O)CN2C(=O)Nc2ccc(F)cc2)O1)NCC1CC1 | . | . | . | 19 | . | . | . | .
c1ccc2c(c1)NC(c1ccncc1)n1c-2nc2ccccc21 (stereo not drawn) | -9 | -51 | 0 | . | 17 | -4 | . | .
Cc1noc(C)c1-c1ccc2ncnc(NCC3CCCCN3C)c2c1 (stereo not drawn) | -5 | -32 | . | 3 | -35 | 72* | 47* | 73*
CCCNC(=O)N1CC2(CCN(Cc3cccc(F)c3)CC2)c2c([nH]c3cc(OC)ccc23)[C@H]1CO | . | . | . | -4 | . | . | . | .
CSc1nc2ccc3nc(NC(=O)c4ccc(C)cc4)sc3c2s1 | -5 | -18 | -4 | -18 | 0 | 61* | 26 | .
